High-throughput results from PubChem BioAssay.
Sampled rows, rich in hits. Any-hit rate of the full collection: about 3%.
SENP6 inh = inhibitors of human SENP6 protease | Q9GZR1 | Recombinant SENP6 catalytic domain, aminoluciferin luminescence | inhibition, % at 10 µM | actives 1.8% (n = 330,000) | AID 2599;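 active means inhibition above about 50% at the single tested dose, limit read from the data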;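 further: plate controls were DMSO wells with enzyme for no effect and DMSO wells lacking enzyme for full effect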
TRAIL sens C8 = sensitizes caspase-8 expressing cells to TRAIL. NB7+C8 cells + TRAIL, ATPlite viability luminescence. inhibition (viability loss, TRAIL sensitization), % at 10 µM. actives 1% (n = 360,000). AID 624354;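 active means compounds causing at least 50% loss of cell viability in the single-dose screen, relative to plate controls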
SENP8 block-1 = blocks human SENP8 cleavage of Nedd8 substrate; Q96LD8; recombinant SENP8, Nedd8 substrate fluorescence; inhibition, % at 20 µM; actives 0.64% (n = 360,000); AID 602440; in the data active means inhibition mostly above about 40%, no sharp cut-off; inactive means mostly below about 27%
SENP8 block-2 = blocks the human protease SENP8; actives 1.2% (n = 330,000); inhibition, % at 10 µM; purified SENP8, Z-RLRGG-aminoluciferin cleavage, luminescence; in the data active means inhibition above about 50%
SENP7 block = blocks the human protease SENP7; AID 434973; inhibition, % at 5 µM; actives 1.5% (n = 330,000); Q9BQF6; recombinant SENP7, Z-RLRGG-aminoluciferin luminescence, 40 min;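 active means inhibition above about 50% at the single test dose, limit read from the data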;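 further: plate controls were DMSO with enzyme for no effect and no enzyme buffer wells for full effect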
Target sequence (Q9BQF6 706-1050 limits assumed): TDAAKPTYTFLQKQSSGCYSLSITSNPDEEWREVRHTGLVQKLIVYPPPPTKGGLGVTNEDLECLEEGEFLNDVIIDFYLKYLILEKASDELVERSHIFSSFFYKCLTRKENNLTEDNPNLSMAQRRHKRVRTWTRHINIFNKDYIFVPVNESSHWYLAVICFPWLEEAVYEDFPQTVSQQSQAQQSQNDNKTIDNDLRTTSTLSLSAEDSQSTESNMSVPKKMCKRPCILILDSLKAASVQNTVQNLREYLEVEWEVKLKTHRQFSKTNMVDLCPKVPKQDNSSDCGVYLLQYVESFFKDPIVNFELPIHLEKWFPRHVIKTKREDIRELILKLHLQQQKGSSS
PPC-1+TRAIL kill = kills PPC-1 cancer cells in the presence of TRAIL. PPC-1 cells + TRAIL, ATPLite viability luminescence. cell killing (% activity), % at 4 µM or 5 µM. actives 0.41% (n = 220,000). AID 1443;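 active means cell killing above 50% in the first pass at 4 µM, then a duplicate retest at 5 µM averaging 50% or more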;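 further: plate controls were cells with TRAIL plus DMSO for no effect and medium-only wells lacking cells for full effect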
Starred values were filed as active, the others as inactive; i = inactive; nt = not tested or not shown.

SMILES	SENP6 inh	TRAIL sens C8	SENP8 block-1	SENP8 block-2	SENP7 block	PPC-1+TRAIL kill
Oc1oc(-c2ccccc2)nc1C=Nc1ccccc1	-24	-10	-14	-6	-5	6
Oc1c(Cl)cc(Cl)cc1C=Nc1ccc(N2CCOCC2)cc1	21	7	-12	3	-4	nt
Cc1onc(-c2ccccc2Cl)c1C(=O)O/N=C(\N)c1ccccc1	3	92*	0	4	-4	nt
CN(Cc1cnc2nc(N)nc(N)c2n1)c1ccc(C(=O)NC(CCC(=O)O)C(=O)O)cc1C(F)(F)F (centres undefined)	nt	82*	i	nt	nt	nt
O=C(NC1CCCCC1)C(c1cccnc1)N(C(=O)CCl)c1ccc(F)cc1 (centres undefined)	nt	94*	18	nt	nt	1
CCCN1C(=O)/C(=C/c2ccc(C)s2)SC1=Nc1ccc(OC)cc1	-15	-7	23	-2	-23	-19
O=C1C(NS(=O)(=O)c2cccs2)=C(N2CCN(c3cccc(Cl)c3)CC2)C(=O)c2ccccc21	23	-2	70*	13	26	-16
COc1ccc(CC(=O)NCc2ccc(Cl)cc2)cc1S(=O)(=O)N1CCOCC1	-15	-12	1	1	-1	nt
COc1cc(O)cc2c1[C@@H]1Oc3c(ccc(O)c3CC=C(C)C)[C@@H]1CO2	-10	12	28	-8	-13	nt
CC1CCN(S(=O)(=O)c2cc(C(=O)N3CCN(c4ccccc4)CC3)ccc2Br)CC1	nt	5	4	nt	nt	nt
CC1(C)N=C(N)N=C(N)N1c1ccccc1	-21	85*	7	-6	-2	14
COc1ccc([N+](=O)[O-])cc1NC(=O)c1cn(-c2ccc(C)c(C)c2)c(=O)c2ccccc12	-5	14	19	4	4	22
O=C1C(=Cc2ccc(Cl)cc2)CCc2ccccc21	nt	81*	6	nt	nt	nt
CN(C)C(=S)NC(=S)Nc1ccc2ccccc2c1	nt	16	-144	nt	nt	nt
C/C(=C/CCC(C)(O)C1CC[C@@]2(C)[C@@H]3CC=C4[C@@H](CC[C@H](O[C@H]5O[C@@H](CO)[C@H](O)[C@@H](O)[C@@H]5O)C4(C)C)[C@]3(C)C(=O)C[C@]12C)CO[C@@H]1O[C@H](CO)[C@@H](O)[C@H](O)[C@H]1O (some centres undefined)	-9	7	13	-2	5	nt
CCN(CC)CCN1C(=O)/C(=C\c2ccc(Cl)c([N+](=O)[O-])c2)SC1=Nc1ccc(OC)cc1	37	89*	14	27	3	nt
c1ccc2[nH]c(-c3ccnc4ccccc34)nc2c1	-27	-9	-388	-11	-7	32
Oc1[nH]c2ccccc2c1C=Nc1ccc2c(c1)OCCO2	nt	57*	5	nt	nt	36
O=C1C(=Cc2ccccc2Cl)CCc2ccccc21	nt	53*	11	nt	nt	nt
N#Cc1cccnc1N1CCN(C(=O)c2cccc3c2C(=O)c2ccc(Cl)cc2S3(=O)=O)CC1	7	78*	-156	2	6	nt
CCCc1ccc(-c2cc(C(=O)NC3=NCCS3)c3ccccc3n2)cc1	13	72*	-21	-5	0	54*
CCN(CC)c1ccc(/C=C/c2nc3ccccc3s2)cc1	86*	nt	nt	94*	95*	16
O=S(=O)(Nc1ccc(-c2nc3cccnc3s2)cc1)c1cc(F)ccc1F	59*	22	-443	24	-3	10
O=C(Nc1ccccc1F)Oc1cccc(OC(=O)Nc2ccccc2F)c1	69*	-9	19	64*	73*	16
CCN1CCN(c2ccc(S(=O)(=O)N3CCCCC3)cc2NC(=O)c2ccc([N+](=O)[O-])s2)CC1	-1	53*	3	10	11	nt
COc1ccc(S(=O)(=O)N(C)C[C@H]2Oc3c(NC(=O)NC(C)C)cccc3C(=O)N([C@H](C)CO)C[C@@H]2C)cc1	5	5	6	2	12	nt
O=C1C(=O)c2ccccc2C(O)=C1c1ccccc1F	-17	0	12	0	4	-2
CCOc1ccc(C(=O)CC(NCc2cccs2)C(=O)O)cc1 (centres undefined)	nt	-13	11	nt	nt	4
Cc1ccc(S(=O)(=O)c2c(C)cc(C)[nH]c2=O)cc1	-21	-11	-15	-6	3	nt
O=C(COC(=O)c1ccc([N+](=O)[O-])o1)NC1CCCC1	13	-13	40*	5	4	nt
